{"source": "PubChem BioAssay (Tox21)", "note": "Inconclusive results are not listed. A call without a number means that no potency is given here. The source made the active and inactive calls. The call rests on the fitted dose curve; in most records, active means well fitted cell-killing curve with a large enough effect in the repeat runs; inconclusive means weak or mixed curves; inactive means flat fitted curve, though single readings scatter.", "data": [{"experiment": "qHTS RealTime-Glo MT Cell Viability Assay in HepG2 cells - 32 hour (AID 1224877); further: nearly all actives have a fitted effect of over 55% in size", "conditions": "RealTime-Glo luminescence; series mostly up to 76.8 µM", "excerpt": "U.S. Tox21 Program National Center for Advancing Translational Sciences [NCATS] NIH Chemical Genomics Center [NCGC] U.S. Environmental Protection Agency [EPA] National Institutes of Environmental Health Sciences [NIEHS] National Toxicology Program [NTP] U.S. Food and Drug Administration [FDA] Tox21 Assay Overview: Measure of cell viability is critical in the cell-base assay. Analysis of cell viability is necessary for the characterization of cell responses to cytotoxic drugs and environmental stress. A RealTime-Glo MT Cell Viability Assay to monitor cell viability in real time of continues cell culture during 40 hours of compound treatment was used to screen Tox21 10K library compounds in HepG2 cells. The RealTime-Glo MT Cell Viability Assay is a nonlytic, homogeneous, bioluminescent method to measure cell viability in real time using a simple, plate-based method. The assay involves adding NanoLuc luciferase and a cell-permeant prosubstrate to cells in culture. Viable cells reduce the proprietary prosubstrate to generate a substrate for NanoLuc luciferase. This substrate diffuses from cells into the surrounding culture medium, where it is rapidly used by the NanoLuc Enzyme to produce a luminescent signal. The signal correlates with the number of viable cells, making the assay well suited for cytotoxicity studies.\nTox21 Assay Protocol Summary: The mixture of HepG2 cell suspension and reagents were dispensed at 600cells/6 ul/well in 1536-well tissue culture treated black solid bottom plates using a Multidrop dispenser. After the assay plates were incubated at a 37 C/5% CO2 incubator for 5 hours, 23 nL of compounds dissolved in DMSO, positive and negative controls was transferred to the assay plate by a pintool work station. The plates were incubated at 37 C for 40 hours. The luminescence intensity were measured at 0h, 8h, 16h, 24h, 32h and 40h time points using ViewLux plate reader during compound treatment.", "values": [{"smiles": "C[C@@H](N)[C@@H](O)c1ccccc1", "Potency": "inactive"}, {"smiles": "C=CC1(C)OC(=O)N(c2cc(Cl)cc(Cl)c2)C1=O", "note": "(stereo not given)", "Potency": "inactive"}, {"smiles": "CCCN1CCC[C@@H]2Cc3[nH]ncc3C[C@H]21", "Potency": "inactive"}, {"smiles": "O=C(Cl)OCc1ccccc1", "Potency": "inactive"}, {"smiles": "CC#Cc1cc(C)nc(Nc2ccccc2)n1", "Potency": "inactive"}, {"smiles": "OP(O)c1ccccc1", "Potency": "inactive"}, {"smiles": "O=C(Cl)CCl", "Potency": "inactive"}, {"smiles": "Cc1cc(OC(=O)N(C)C)nn1C(=O)N(C)C", "Potency": "inactive"}, {"smiles": "CS(=O)(=O)c1ccc(C(=O)C2C(=O)CCCC2=O)c(Cl)c1COCC(F)(F)F", "Potency": "inactive"}, {"smiles": "CN(C)CCc1c[nH]c2cccc(OP(=O)(O)O)c12", "Potency": "inactive"}, {"smiles": "ClCCCCl", "Potency": "inactive"}, {"smiles": "CCC1(c2cccc(O)c2)CCCCN(C)C1", "note": "(stereo not given)", "Potency": "inactive"}, {"smiles": "O=C(O)CBr", "Potency": "inactive"}, {"smiles": "N[C@@H]1C[C@H]1c1ccccc1", "Potency": "inactive"}, {"smiles": "C[N+]1(C)CCCCC1", "Potency": "inactive"}, {"smiles": "CON(C)C(=O)Nc1ccc(Br)cc1", "Potency": "inactive"}, {"smiles": "O=S1(=O)OCCO1", "Potency": "inactive"}, {"smiles": "CCC(C(N)=O)N1CCCC1=O", "note": "(stereo not given)", "Potency": "inactive"}, {"smiles": "C=C(Cl)CCl", "Potency": "inactive"}, {"smiles": "CC(C)(N)Cc1ccc(Cl)cc1", "Potency": "inactive"}, {"smiles": "CCCC(C)C1(CC)C(=O)N=C(S)NC1=O", "note": "(stereo not given)", "Potency": "inactive"}, {"smiles": "CCCOC(=O)c1cncn1C(C)c1ccccc1", "note": "(stereo not given)", "Potency": "inactive"}, {"smiles": "COP(=O)(OC)O/C(C)=C/C(=O)N(C)C", "Potency": "inactive"}, {"smiles": "ClCCCCCCCl", "Potency": "inactive"}, {"smiles": "NC(=O)CS(=O)C(c1ccccc1)c1ccccc1", "note": "(stereo not given)", "Potency": "inactive"}, {"smiles": "CCOC(=O)NC(C)(C)Cc1ccc(Cl)cc1", "Potency": "inactive"}, {"smiles": "NCC1(CC(=O)O)CCCCC1", "Potency": "inactive"}, {"smiles": "CCN(CC)C1CCCCC1", "Potency": "inactive"}, {"smiles": "CN(C)C1CCCCC1", "Potency": "inactive"}, {"smiles": "N[C@@H](Cc1ccc(Oc2cc(I)c(O)c(I)c2)c(I)c1)C(=O)O", "Potency": "inactive"}, {"smiles": "CCOC(=O)N(C)N=O", "Potency": "inactive"}, {"smiles": "CCOC(=O)CCl", "Potency": "inactive"}, {"smiles": "Cc1ccc2c(c1)C1CN(C)CCC1N2", "note": "(stereo not given)", "activity change, negative = cytotoxic": "-0.204% [at 15.8 µM] (inactive)"}, {"smiles": "CCCCS(=O)(=O)Cl", "Potency": "inactive"}, {"smiles": "CC(C)(N)Cc1ccccc1Cl", "Potency": "inactive"}, {"smiles": "CN1COCN(Cc2cnc(Cl)s2)/C1=N\\[N+](=O)[O-]", "Potency": "inactive"}, {"smiles": "S=C=S", "Potency": "inactive"}, {"smiles": "COC1=CC(=O)O[C@@H](/C=C/c2ccccc2)C1", "Potency": "inactive"}, {"smiles": "CCOC(=O)C(Cl)Cc1cc(-n2nc(C)n(C(F)F)c2=O)c(F)cc1Cl", "note": "(stereo not given)", "Potency": "inactive"}, {"smiles": "CCCC[N+](=O)[O-]", "Potency": "inactive"}]}]}
